About 83,000 compounds went through this panel and 20% of them were active in at least one assay; those are over-represented in the sample as a whole.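 The endpoint reported here, percent growth, reads 100 for growth as untreated, 0 for no net growth and -100 for all cells dead.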 Values without a mark were called inactive. Active and inactive are the calls of the source. The calls were made as follows: active = growth percent below 10; inactive = the rest.
Test system: HL-60(TB) leukemia
Assay: NCI-60 one-dose screen, 48 h (100 = growth as untreated, 0 = no growth, -100 = all killed)
Details: 10 µM unless noted

Going from CCOC(=O)n1cc(-c2nonc2-c2cn(C)c3ncccc23)c2ccccc21 to CCOC(=O)c1csc(NC(=O)COc2cccc(/C=C3\Oc4cc(OC)ccc4C3=O)c2)n1, the growth falls from 84.7% to 61.3%.

First: COc1ccc(-c2cn(-c3ccc(Cl)cc3)c(SCC(=O)c3ccc([N+](=O)[O-])cc3)n2)cc1
Second: CCNC(=O)Oc1ccc(/C(=C(\C)c2ccc(Cl)cc2)c2ccc(OCCN3CCCCC3)cc2)cc1
The growth of the first is higher: 84% for the first, 16.8% for the second.

Compared with COc1ccc(OCC(O)CN2CCN(c3ccc(Cl)cc3)CC2)cc1 (centres undefined), COc1ccc2cc(-c3nc4ccccc4[nH]3)c(=O)oc2c1 is lower in growth: 105% for the first, 81.2% for the second.

First: CCCCCCCCCCCCCCCC(=O)OC[C@@]1(O)C[C@@]23CC[C@@H]4C(C)(C)CCC[C@@]4(C)[C@@H]2CC[C@H]1C3
Second: Cc1cc(C(=O)O)c(C)n1-c1cccc(C(=O)O)c1
The growth of the first is higher: 73.3% for the first, 56.2% for the second.

Going from Cc1cc(N)ccc1-c1ccc(N)cc1C to NS(=O)(=O)c1ccc(NC2=C(Cl)C(=O)c3ccccc3C2=O)cc1, the growth rises from 84.6% to 87.6%.

Going from Fc1ccccc1-c1nc(-c2nc3cc(Cl)c(Cl)cc3[nH]2)c2ccccn12 to N#Cc1c(-c2ccccc2)[nH]c2ncc(-c3ccccc3)n2c1=O, the growth rises from 81.6% to 97.1%.

For COc1ccc2[nH]c(C(=O)OCc3ccc4cccc(O)c4n3)cc2c1, the growth was -36.8% (active).
With Cc1cc(N2CCOCC2)nc(N[C@@H]2CCC[C@H](Nc3ccnc4cc(Cl)ccc34)C2)n1 the growth was -69.5% (active).
